The entries come from a sample that favours hits as a whole.
KDM5B inh = inhibitors of human KDM5B histone demethylase; KDM5B demethylase, FDH-coupled NADH fluorescence (FDH is formaldehyde dehydrogenase); 2.6% of 220,000 active; Potency, µM (highest dose often 57.7 µM), most hits filed as inhibitors; active = well fitted inhibition curve with a large enough effect; note: nearly all actives have a fitted effect of over 70% in size
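Compound dilutions met 200 nM (final) KDM5BΔAP for 10 min at room temperature before substrate addition. The substrate mix held 12.5 µM H3K4me3 with cofactors 25 µM α-ketoglutarate and 50 µM Fe²⁺. NADH signal gain over 30 min defined activity.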
Each line names hits and unclear results; the compound was inactive in the other large screens.

O=C(COc1c(I)cc(Cl)c2cccnc12)NCC1CC1	none
C/C(=N/NC(=O)c1ccccc1[N+](=O)[O-])c1cccc(NC(=O)C2CCCCC2)c1	none
Cc1noc(C)c1S(=O)(=O)N1CCC2(C1)N=C(c1ccccn1)C(=O)N2 (stereo unspecified)	none
Cn1nc(-c2nc(C3CCOC3)no2)cc1-c1ccccc1 (stereo unspecified)	none
O=C(O)C1(c2ccccc2)CCOCC1	none
COc1ccc(S(=O)(=O)N2CCC(Cc3nncn3C)CC2)cc1	none
Cc1nc(-c2ccc3c(c2)-c2ccccc2C3)cs1	none
O=C(CN1CCN(c2cnn(-c3ccccc3)c(=O)c2Cl)CC1)Nc1ccc2[nH]c(=O)[nH]c2c1	none
CCCc1nn2c(=O)cc(COC(=O)c3cc(OC)c(OC)c(OC)c3)nc2s1	none
CN(Cc1ccccc1)C(=O)C1(C)COCc2cnc(Nc3ccccc3)nc21 (stereo unspecified)	none
Cc1cc(N2CCCC2)nc(Nc2ccc(NS(=O)(=O)c3ccc(Br)cc3)cc2)n1	none
CCOc1ccc(N(C(=O)C23CC4CC(CC(C4)C2)C3)C2C=CS(=O)(=O)C2)cc1 (stereo unspecified)	none
COCCN1CCCC2(CCN(C(=O)COc3cccc(C)c3C)C2)C1=O (stereo unspecified)	none
O=C(N[C@H](c1cccs1)C1CC(O)C1)c1cnn2cc(CCO)cnc12 (stereo partly specified)	KDM5B inh 14µM
CCOc1ccc(Br)cc1C(=O)Oc1ccc(C)cc1Br	none
CC(C)(C)C1CCC(NC(=O)c2ccncc2)CC1 (stereo unspecified)	none
CCCCCCc1cc(C=O)c(O)cc1O	none
Cc1nc(SCC(=O)Nc2sc3c(c2C#N)CCCCC3)c2ccccc2n1	none
Cc1ccc(-c2cc(N3CCCN(C(=O)c4cccnc4)CC3)n[nH]2)cc1C	none
COc1ccc(Cn2cc(-c3ccc(F)c(C(N)=O)c3)cn2)cc1	none
Fc1ccc(OC2CN(CC3CCCCC3)C2)c(F)c1	none
CCCCNCc1ccccc1C(F)(F)F	none
COc1cc(F)ccc1-c1cc(-c2cn[nH]c2)c2cncn2c1	none
O=C1/C(=C/c2ccc(OCc3ccccc3)cc2)CCc2ccccc21	none
CCCN(CC(=O)NC(=O)Nc1ccccc1)Cc1ccc(C#N)cc1	none
Cc1cc(C(=O)NCC(=O)Nc2c(C)cccc2C)c2ccccc2n1	none
COCCNC(=O)c1ccc2c(c1)N(C)C(CC(=O)Nc1ccc[nH]c1=O)CO2 (stereo unspecified)	KDM5B inh 28µM
Cc1cc(C)n(CCC(=O)N[C@@H]2CN(Cc3ccccc3)C[C@H]2CN(C)C)n1	none
O=C(Nc1ccc(Cl)cc1)N1Cc2[nH]cnc2C[C@H]1c1nc(-c2ccc(F)c(Cl)c2)no1	none
CCOc1ccc(-c2nc(CNC(=O)Nc3ccc(C)c(C)c3)c(C)o2)cc1	none
Clc1ccc(Nc2ncncc2-c2nc(-c3ccccc3)no2)cc1	none
Cc1noc(-c2ccn3c(CNC(=O)Cc4cccc(F)c4)nnc3c2)n1	KDM5B inh 28µM
CC(C)(CC(=O)O)CC(=O)N1Cc2[nH]cnc2C[C@H]1c1nc(-c2ccc3ccccc3c2)no1	none
CCNc1c(NC(=O)c2ccc(OC)c(Br)c2)c(=O)oc2ccccc12	none
O=C(O)CCS(=O)(=O)C1CCCC1	none
CC1=C(C(=O)OC(C)C)C(c2cccc(F)c2)N2C(CC(=O)NCc3ccco3)=CSC2=N1 (stereo unspecified)	none
CC(C)(C)c1ccc(C(=O)N/N=C/Cc2ccccc2)cc1	none
CC(C)NC(=O)c1cc(-c2ccc(Br)cc2)nc2ccccc12	none
CCN(c1ccc(NC(=O)CCc2ccccc2)cc1)C(C)C	none
CCCCn1c(CCC(=O)N(C)Cc2cc(C)ccc2OC)nc2c1c(=O)[nH]c(=O)n2CCCC	none
Cc1ccc2c(CN3CCN(C(=O)c4ccco4)CC3)cc(=O)oc2c1	none
CNc1ncccc1C(=O)N[C@@H]1COCC[C@@H]1OCc1ccccc1	KDM5B inh 28µM
Nc1nc(N)nc(-c2ccncc2)n1	none
Cc1cccc(-c2nc3cnccn3c2NCCC(=O)N(C)C)c1	KDM5B inh 31.6µM
Cc1ccc(C(=O)Nc2ccccc2SCc2cc(=O)n3oc(C)cc3n2)cc1	none
Cc1ccc(C)c(OCC(O)Cn2nc(C)c3ccccc3c2=O)c1C (stereo unspecified)	none
c1coc(-c2ccnc3nc(-c4cccs4)nn23)c1	KDM5B inh 28.2µM
COc1ccc(-c2cnc3[nH]cc(CC(=O)N4CCCC4)c3c2)cc1	KDM5B inh 35µM
CCOC(=O)C(NC(=O)c1ccccc1)c1c(C)nn(-c2cccc(C(F)(F)F)c2)c1C (stereo unspecified)	none
CN(C)S(=O)(=O)N1CC[C@H]2C(=O)NCCCCCCN(Cc3ccncc3)[C@@H]2C1	none
CCN1C(=O)c2ccccc2S(=O)c2ccc(C(=O)NCc3cccnc3)cc21 (stereo unspecified)	none
COC(=O)c1cc2oc(C)cc2n1Cc1ccccc1C	none
O=C(NCc1ccc(Cn2cccn2)cc1)c1cn[nH]c1-c1ccc(F)cc1	none
CCN(C(=O)c1cn(C)c(=O)c2cc(OC)c(OC)cc12)c1ccc(C)c(C)c1	none
COc1ccccc1CNC(=O)c1ccccc1	none
CC(=O)Nc1cccc(-c2cn(C)c(=O)n3cc(COc4ccc(Cl)cc4)nc23)c1	none
Cc1ccc2nc(C)c(C)c(C(=O)NCc3nc(-c4ncccn4)no3)c2c1	KDM5B inh 28.2µM
CCN1CCN(C(=O)c2ccc3nccn3c2)CC1	none
COC(=O)Nc1ccc(C(=O)OC(C)C)cc1	none
N#Cc1ccc(CN2CCCCCCNC(=O)[C@@H]3C[C@@H](C(=O)N4CCc5ccccc5C4)C[C@@H]32)cc1	KDM5B inh 25.1µM
CN(C)C[C@@H]1CN(c2ncccn2)C[C@H]1NC(=O)c1ccncc1	KDM5B inh 25.1µM
Cc1ccc(CNC(=O)c2ccc3nccn3c2)o1	KDM5B inh 28.2µM
COc1ccc(NC(=O)c2ccc(-c3ncc4cnc(C5=CCOCC5)cn34)cc2)cn1	KDM5B inh 28µM
COCCCNC(=O)c1cc(-c2ccc(C)c(C)c2)nc2ccccc12	none
O=C(O)c1cccc2c(Cl)cccc12	none
Cn1cc(C(=O)N2CCNC(=O)C2)c2ccccc21	none
COc1ccc2[nH]c(C[C@@H]3C[C@@H](C(C)C)[C@H](CNCc4ccccc4O)C=C3C)nc2n1	none
Cc1ccc(/C=C/C(=O)c2ccc(-c3ccccc3)cc2)c(C)c1	none
C[C@@H]1CN(C(=O)c2ccc3c(c2)N(C)C(=O)CO3)C[C@@]1(O)C1CCC1	none
Cc1ccccc1C(=O)N1CCCN(c2cc(-c3ccccc3)[nH]n2)CC1	none
O=C(NC1CCCCCC1)c1ccc2nccn2c1	KDM5B inh 28.2µM
COCCNC(=O)c1cn2ccnc(-c3ccc(C)cc3)c2n1	none
Cn1cnc(C(=O)N[C@@H]2CN(c3ncccn3)C[C@H]2CO)c1	KDM5B inh 28µM
COc1ccccc1C(=O)N[C@H]1[C@H](O)[C@H](O)C[C@@H]1c1cccnc1	none
COCC1CCCN(Cc2nc(-c3ccccc3Cl)oc2C)C1 (stereo unspecified)	none
CC(C)n1cc2cc(C(=O)Nc3ccc4c(c3)OCCO4)sc2c1	none
O=C(Cn1nc(N2CCN(c3ccccc3)CC2)ccc1=O)NC1CCCC1	none

Screening results from PubChem BioAssay.
